About 79,000 compounds went through this panel and 15% of them were active in at least one assay; those are over-represented in the sample as a whole. The source made the active and inactive calls. Rule as the data show it: active = growth inhibition above about 70%; inactive = the rest.
Legend:
[1] = NCI Yeast Anticancer Drug Screen. Data for the rad52 strain (AID 147);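 also: 0% = growth of vehicle-treated control cultures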; conditions: S. cerevisiae rad52 mutant growth inhibition, hits give high values
Procedure, shortened: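 Genetically altered yeast (DNA damage repair defect) treated with compound; inhibition calculated relative to vehicle.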

[2] = NCI Yeast Anticancer Drug Screen. Data for the wt1 strain (AID 149);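 also: 0% = growth of vehicle-treated wt1 cultures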; conditions: S. cerevisiae wt1 strain (SPY 50644) growth inhibition, hits give high values
Procedure, shortened: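 Growth inhibition read against vehicle controls after compound exposure of the wt1 yeast strain.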

[3] = NCI Yeast Anticancer Drug Screen. Data for the mgt1 strain (AID 153); conditions: S. cerevisiae mgt1 mutant growth inhibition, hits give high values
Procedure, shortened: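 Read-out: yeast growth inhibition vs vehicle control. Strain mgt1, drawn from a panel altered in DNA damage repair or cell cycle control.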

[4] = NCI Yeast Anticancer Drug Screen. Data for the rad50 strain (AID 155);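 also: 0% = growth of vehicle-only cultures of the same strain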; conditions: S. cerevisiae rad50 strain growth inhibition, hits give high values
Procedure, shortened: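 Readout: growth inhibition relative to vehicle-treated cultures. Compound exposure was carried out in a genetically defined yeast strain deficient in DNA damage repair.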

[5] = NCI Yeast Anticancer Drug Screen. Data for the mec2-1 strain (AID 157); conditions: S. cerevisiae mec2-1 strain, hits give high values
Procedure, shortened: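 Cells of the genetically defined mec2-1 yeast strain are incubated with test compound. Inhibition of growth is calculated against vehicle-treated controls.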

[6] = NCI Yeast Anticancer Drug Screen. Data for the rad14 strain (AID 159);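 also: 0% = growth of vehicle-treated control cultures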; conditions: S. cerevisiae rad14 strain growth inhibition, hits give high values
Procedure, shortened: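 Growth inhibition vs vehicle controls; genetically altered yeast strain (DNA damage repair defect) treated with test compounds.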

[7] = NCI Yeast Anticancer Drug Screen. Data for the sgs1 mgt1 strain (AID 161);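 also: 0% = growth of cultures given vehicle only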; conditions: S. cerevisiae sgs1 mgt1 strain, hits give high values
Procedure, shortened: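 Inhibition of yeast growth, normalised to vehicle-treated controls, is reported for a strain bearing genetic alterations in DNA damage repair.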

[8] = NCI Yeast Anticancer Drug Screen. Data for the CLN2oe strain (AID 163);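 also: 0% = growth of vehicle-only control cultures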; conditions: S. cerevisiae CLN2oe strain, hits give high values
Procedure, shortened: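 Strain altered in cell-cycle control, incubated with compound; growth compared to solvent-treated controls.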

[9] = NCI Yeast Anticancer Drug Screen. Data for the cln2 rad14 strain (AID 165);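 also: 0% = growth equal to vehicle treated cultures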; conditions: S. cerevisiae cln2 rad14 strain, hits give high values
Procedure, shortened: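 The screen exposed genetically defined yeast (cln2 rad14) to test compounds and scored growth inhibition relative to vehicle-treated controls.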

[10] = NCI Yeast Anticancer Drug Screen. Data for the bub3 strain (AID 167); conditions: S. cerevisiae bub3 mutant strain, hits give high values
Procedure, shortened: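 Readout: yeast growth inhibition, expressed relative to vehicle-only wells. The test organism is a mutant strain from a panel with lesions in DNA repair or checkpoint genes.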

[11] = NCI Yeast Anticancer Drug Screen. Data for the wt2 strain (AID 169);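 also: 0% = growth of vehicle-treated yeast cultures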; conditions: S. cerevisiae wt2 strain growth inhibition, hits give high values
Procedure, shortened: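 Steps: yeast strain treated with compound; growth recorded; inhibition calculated relative to cultures given vehicle alone.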

[12] = NCI Yeast Anticancer Drug Screen. Data for the mlh1 strain (AID 171);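 also: 0% = growth of vehicle-treated control cultures of the same strain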; conditions: S. cerevisiae mlh1 strain growth inhibition, hits give high values
Procedure, shortened: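 Yeast screen: mutant strain plus compound, growth scored against vehicle control wells.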

[13] = NCI Yeast Anticancer Drug Screen. Data for the sgs1 strain (AID 173);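 also: 0% = growth of vehicle-only control cultures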; conditions: S. cerevisiae sgs1 mutant, hits give high values
Procedure, shortened: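 Inhibition of yeast growth served as the measure. The mutant strain was treated with each compound, and growth was normalised to cultures receiving vehicle alone.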

[14] = NCI Yeast Anticancer Drug Screen. Data for the mlh1 rad18 strain (AID 175); conditions: S. cerevisiae mlh1 rad18 strain growth inhibition, hits give high values
Procedure, shortened: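 Compound-treated yeast growth, normalised to vehicle controls. Strain bears defined DNA repair mutations.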

[15] = NCI Yeast Anticancer Drug Screen. Data for the rad18 strain (AID 177); conditions: S. cerevisiae rad18 mutant growth inhibition, hits give high values
Procedure, shortened: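 Inhibition values reflect reduced yeast growth compared with vehicle-treated controls, using a strain engineered with a DNA damage repair defect.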

[16] = NCI Yeast Anticancer Drug Screen. Data for the rad50EPP+ strain (AID 151);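 also: 0% = growth of vehicle-treated control cultures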; conditions: S. cerevisiae rad50 mutant strain, hits give high values
Procedure, shortened: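 Strain rad50EPP+; compound exposure; % growth inhibition vs vehicle.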

[17] = at 5.0 µM (retest, dose inferred, filed as 0.5)
[18] = at 50.0 µM (retest, dose inferred, filed as 5.0)

Measured: growth inhibition

Cc1cc(O)c2c(c1O)C(=O)C13C(=C2O)C(=O)C2C(O)C1C1C(O)C3C(=O)C3=C(O)c4c(O)cc(C)c(O)c4C(=O)C321 (stereo unspecified)
active: [1]; at 33.0 µM 89% | [1]; at 100.0 µM 90% | [2]; at 33.0 µM 80% | [2]; at 100.0 µM 85% | [3]; at 33.0 µM 86% | [3]; at 100.0 µM 82% | [4]; at 33.0 µM 79% | [4]; [18] 84% | [4]; at 50.0 µM 77.3% | [4]; at 100.0 µM 80% | [5]; [17] 75% | [5]; at 11.0 µM 76% | [5]; at 33.0 µM 86% | [5]; [18] 93% | [5]; at 50.0 µM 85.3% | [5]; at 100.0 µM 83% | [6]; at 33.0 µM 77% | [6]; at 100.0 µM 80% | [7]; [18] 86% | [7]; at 50.0 µM 79.2% | [8]; at 11.0 µM 84% | [8]; at 33.0 µM 91% | [8]; at 100.0 µM 83% | [9]; [18] 91% | [10]; at 33.0 µM 82% | [10]; [18] 87% | [10]; at 50.0 µM 77% | [10]; at 100.0 µM 84% | [11]; at 33.0 µM 87% | [11]; at 100.0 µM 85% | [12]; at 33.0 µM 79% | [12]; at 100.0 µM 83% | [13]; at 33.0 µM 80% | [13]; at 100.0 µM 80% | [14]; [18] 86% | [15]; at 33.0 µM 73% | [15]; at 100.0 µM 84%
inactive: [1]; at 1.2 µM 28% | [1]; at 3.7 µM 39% | [1]; at 11.0 µM 58% | [2]; at 1.2 µM -7% | [2]; at 3.7 µM 2% | [2]; at 11.0 µM 38% | [3]; at 1.2 µM 5% | [3]; at 3.7 µM 26% | [3]; at 11.0 µM 61% | [4]; at 1.2 µM 29% | [4]; at 3.7 µM 37% | [4]; [17] 12% | [4]; at 11.0 µM 51% | [5]; at 1.2 µM 19% | [5]; at 3.7 µM 34% | [6]; at 1.2 µM -6% | [6]; at 3.7 µM 9% | [6]; at 11.0 µM 52% | [7]; [17] 37% | [8]; at 1.2 µM 18% | [8]; at 3.7 µM 17% | [9]; [17] 28% | [9]; at 50.0 µM 29.8% | [10]; at 1.2 µM -5% | [10]; at 3.7 µM 4% | [10]; [17] 59% | [10]; at 11.0 µM 27% | [11]; at 1.2 µM 12% | [11]; at 3.7 µM 26% | [11]; at 11.0 µM 52% | [12]; at 1.2 µM 18% | [12]; at 3.7 µM 15% | [12]; at 11.0 µM 43% | [13]; at 1.2 µM 29% | [13]; at 3.7 µM 31% | [13]; at 11.0 µM 54% | [14]; [17] 58% | [14]; at 50.0 µM 63.4% | [15]; at 1.2 µM -3% | [15]; at 3.7 µM -4% | [15]; at 11.0 µM 15%

O=NN(CCCl)C(=O)NC1CCCCC1
active: [15]; at 11.0 µM 84% | [15]; at 33.0 µM 92%
inactive: [1]; at 1.2 µM 6% | [1]; at 3.7 µM 11% | [1]; at 11.0 µM 33% | [1]; at 33.0 µM 44% | [1]; at 100.0 µM 50% | [2]; at 1.2 µM -2% | [2]; at 3.7 µM -1% | [2]; at 11.0 µM 1% | [2]; at 33.0 µM 5% | [2]; at 100.0 µM -5% | [16]; at 1.2 µM 16% | [16]; at 3.7 µM 24% | [16]; at 11.0 µM 45% | [16]; at 33.0 µM 61% | [16]; at 100.0 µM 49% | [4]; at 1.2 µM 5% | [4]; at 3.7 µM 12% | [4]; at 11.0 µM 39% | [4]; at 33.0 µM 55% | [4]; at 100.0 µM 52% | [5]; at 1.2 µM -1% | [5]; at 3.7 µM 4% | [5]; at 11.0 µM 10% | [5]; at 33.0 µM 13% | [5]; at 100.0 µM 13% | [6]; at 1.2 µM 1% | [6]; at 3.7 µM 7% | [6]; at 11.0 µM 13% | [6]; at 33.0 µM 15% | [6]; at 100.0 µM 14% | [8]; at 1.2 µM -3% | [8]; at 3.7 µM -2% | [8]; at 11.0 µM -3% | [8]; at 33.0 µM -5% | [8]; at 100.0 µM 18% | [10]; at 1.2 µM -4% | [10]; at 3.7 µM -3% | [10]; at 11.0 µM 3% | [10]; at 33.0 µM 14% | [10]; at 100.0 µM 12% | [11]; at 1.2 µM -3% | [11]; at 3.7 µM -2% | [11]; at 11.0 µM 2% | [11]; at 33.0 µM 11% | [11]; at 100.0 µM 49% | [12]; at 1.2 µM 0% | [12]; at 3.7 µM 1% | [12]; at 11.0 µM 8% | [12]; at 33.0 µM 11% | [12]; at 100.0 µM 17% | [13]; at 1.2 µM 4% | [13]; at 3.7 µM 7% | [13]; at 11.0 µM 22% | [13]; at 33.0 µM 34% | [13]; at 100.0 µM 43% | [15]; at 1.2 µM 29% | [15]; at 3.7 µM 46% | [15]; at 100.0 µM 53%

CC1C(C#N)(C#N)C(C#N)=C(N)C1(Cl)[N+](=O)[O-] (stereo unspecified)
active: [1]; at 100.0 µM 85% | [16]; at 33.0 µM 78% | [16]; at 100.0 µM 85% | [4]; [18] 78% | [4]; at 50.0 µM 77.5% | [4]; at 100.0 µM 76% | [5]; [18] 85% | [5]; at 50.0 µM 77.4% | [5]; at 100.0 µM 81% | [7]; [18] 78% | [7]; at 50.0 µM 76% | [10]; [18] 86% | [10]; at 50.0 µM 73.8% | [10]; at 100.0 µM 84% | [12]; at 100.0 µM 89% | [13]; at 100.0 µM 90% | [14]; [18] 94% | [15]; at 100.0 µM 87%
inactive: [1]; at 1.2 µM 3% | [1]; at 3.7 µM 33% | [1]; at 11.0 µM 35% | [1]; at 33.0 µM 56% | [2]; at 1.2 µM 10% | [2]; at 3.7 µM 9% | [2]; at 11.0 µM 8% | [2]; at 33.0 µM 22% | [2]; at 100.0 µM 55% | [16]; at 1.2 µM 19% | [16]; at 3.7 µM 37% | [16]; at 11.0 µM 55% | [4]; at 1.2 µM 4% | [4]; at 3.7 µM 26% | [4]; [17] 24% | [4]; at 11.0 µM 29% | [4]; at 33.0 µM 40% | [5]; at 1.2 µM 0% | [5]; at 3.7 µM 30% | [5]; [17] 11% | [5]; at 11.0 µM 32% | [5]; at 33.0 µM 41% | [7]; [17] 11% | [9]; [17] -5% | [9]; [18] 30% | [9]; at 50.0 µM 65.8% | [10]; at 1.2 µM 12% | [10]; at 3.7 µM 12% | [10]; [17] 20% | [10]; at 11.0 µM 20% | [10]; at 33.0 µM 49% | [12]; at 1.2 µM 11% | [12]; at 3.7 µM 28% | [12]; at 11.0 µM 45% | [12]; at 33.0 µM 68% | [13]; at 1.2 µM 28% | [13]; at 3.7 µM 20% | [13]; at 11.0 µM 37% | [13]; at 33.0 µM 61% | [14]; [17] 19% | [14]; at 50.0 µM 48% | [15]; at 1.2 µM 14% | [15]; at 3.7 µM 17% | [15]; at 11.0 µM 34% | [15]; at 33.0 µM 61%

Reference: PubChem BioAssay (NCI)
